In the supplement of paper PMC9023506:
Where a name gives a salt, the structure may show the parent alone.

The molecules below were run on Danio rerio larvae (5 dpf) (assay: optomotor response to blue moving lines, difference vs DMSO (percentage points (treated minus DMSO)); higher = more of the behaviour than the DMSO vehicle control). Settings: 10 µM; exposure time: 3 h pre-incubation + 3 h imaging.
Experimental: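 5-dpf wild-type zebrafish larvae were imaged in 96-well plates. They were treated with 190 Tocris FDA-approved drugs at 10 µM (1 µl/ml DMSO) for 3 h before and 3 h during imaging at 28.5 °C, 48 larvae per drug. Automated image analysis gave % time moving and optomotor responses. Values are drug group mean minus DMSO vehicle mean (n=844), in percentage points, for 10 behaviours.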

Compound	optomotor response to blue moving lines
CC(C)n1c(/C=C/C(O)CC(O)CC(=O)O)c(-c2ccc(F)cc2)c2ccccc21 (stereo not given) [Fluvastatin sodium]	-4.94
CCCCCCCN(CC)CCCC(O)c1ccc(NS(C)(=O)=O)cc1 (stereo not given) [Ibutilide hemifumarate]	12.1
COc1ccccc1Oc1c(NS(=O)(=O)c2ccc(C(C)(C)C)cc2)nc(-c2ncccn2)nc1OCCO [Bosentan]	-2.84
CCOc1nc2cccc(C(=O)O)c2n1Cc1ccc(-c2ccccc2-c2nnn[nH]2)cc1 [Candesartan]	9.66
CCOC(=O)[C@H](CCc1ccccc1)N[C@H]1CCc2ccccc2N(CC(=O)O)C1=O [Benazepril hydrochloride]	5.7
CN(C)CC/C=C1/c2ccccc2COc2ccc(CC(=O)O)cc21 [Olopatadine hydrochloride]	-0.0571
CC(=O)Oc1ccccc1C(=O)O [Aspirin]	2.57
COc1cc2nc(N3CCN(C(=O)C4COc5ccccc5O4)CC3)nc(N)c2cc1OC (stereo not given) [Doxazosin mesylate]	-6.52
CN/C(=N\CCSCc1nc[nH]c1C)NC#N [Cimetidine]	4.9
Cc1nc(-c2ccc(OCC(C)C)c(C#N)c2)sc1C(=O)O [Febuxostat]	-7.14
COc1ccc(-c2ccc3cc(C(=O)O)ccc3c2)cc1C12CC3CC(CC(C3)C1)C2 [Adapalene]	-1.19
CCOc1ccccc1OCCN[C@H](C)Cc1ccc(OC)c(S(N)(=O)=O)c1 [Tamsulosin hydrochloride]	2.91
Nc1nc2c(ncn2COCCO)c(=O)[nH]1 [Acyclovir]	10.2
Cc1cn([C@H]2C=C[C@@H](CO)O2)c(=O)[nH]c1=O [Stavudine]	10
CC(CCc1ccc(O)cc1)NCCc1ccc(O)c(O)c1 (stereo not given) [Dobutamine hydrochloride]	-11.2
C#CCN[C@@H]1CCc2ccccc21 [Rasagiline mesylate]	15.8
COc1cc2nccc(Oc3ccc(NC(=O)C4(C(=O)Nc5ccc(F)cc5)CC4)cc3)c2cc1OC	-8.79
COc1ccc(C[C@@H](C)NC[C@H](O)c2ccc(O)c(NC=O)c2)cc1 [Arformoterol tartrate]	-4.26
Clc1ccc(COC(Cn2ccnc2)c2ccc(Cl)cc2Cl)c(Cl)c1 (stereo not given) [Miconazole nitrate]	-7.42
CC(C)C(=O)Nc1ccc([N+](=O)[O-])c(C(F)(F)F)c1 [Flutamide]	-17.2

Compound	optomotor response to blue moving lines
Cc1ccccc1C(=O)Nc1ccc(C(=O)N2CCCC(O)c3cc(Cl)ccc32)c(C)c1 (stereo not given) [Tolvaptan]	-0.344
C[C@H]1O[C@H](O[C@H]2[C@H](O)[C@@H](O)[C@@H](O[C@H]3[C@H](O)[C@@H](O)C(O)O[C@@H]3CO)O[C@@H]2CO)[C@H](O)[C@@H](O)[C@@H]1N[C@H]1C=C(CO)[C@@H](O)[C@H](O)[C@H]1O (stereo not given in full) [Acarbose]	15.5
C[C@H]1C[C@@H]2[C@H]([C@@H](O)C[C@@]3(C)[C@H]2CC[C@]3(O)C(=O)CO)[C@@]2(C)C=CC(=O)C=C12 [Methylprednisolone]	10.6
CC(C)Nc1cccnc1N1CCN(C(=O)c2cc3cc(NS(C)(=O)=O)ccc3[nH]2)CC1 [Delavirdine mesylate]	-0.42
CCCCCCCCc1ccc(CCC(N)(CO)CO)cc1	-1.76
CN(CCOc1ccc(NS(C)(=O)=O)cc1)CCc1ccc(NS(C)(=O)=O)cc1 [Dofetilide]	-7.25
Cc1ccc(O)c([C@H](CCN(C(C)C)C(C)C)c2ccccc2)c1 [Tolterodine L-tartrate]	7.18
O=c1n(CCCN2CCN(c3cccc(Cl)c3)CC2)nc2ccccn12 [Trazodone hydrochloride]	6.49
Nc1nc(Cl)nc2c1ncn2[C@@H]1O[C@H](CO)[C@@H](O)[C@@H]1F [Clofarabine]	4.47
CCCCC(=O)N(Cc1ccc(-c2ccccc2-c2nnn[nH]2)cc1)[C@H](C(=O)O)C(C)C [Valsartan]	6.89
COc1c(C)c2c(c(O)c1C/C=C(\C)CCC(=O)OCCN1CCOCC1)C(=O)OC2 [Mycophenolate mofetil]	16.8
N#Cc1ccc(C(c2ccc(C#N)cc2)n2cncn2)cc1 [Letrozole]	2.11
Clc1ccc2nsnc2c1NC1=NCCN1 [Tizanidine hydrochloride]	3.61
CC1=Nc2ccc(Cl)cc2S(=O)(=O)N1 [Diazoxide]	0.0367
CCOC(=O)[C@H](CCc1ccccc1)N[C@@H](C)C(=O)N1[C@H](C(=O)O)C[C@@H]2CCC[C@@H]21 [Ramipril]	4.54
COc1c(C)c2c(c(O)c1C/C=C(\C)CCC(=O)O)C(=O)OC2 [Mycophenolic acid]	7
COc1ccc(Cl)cc1C(=O)NCCc1ccc(S(=O)(=O)NC(=O)NC2CCCCC2)cc1 [Glibenclamide]	1.29
Cc1ccc(-c2cc(C(F)(F)F)nn2-c2ccc(S(N)(=O)=O)cc2)cc1 [Celecoxib]	-3.07
Nc1cc(N2CCCCC2)nc(N)[n+]1[O-] [Minoxidil]	-6.76
COC(=O)C1=C(C)NC(C)=C(C(=O)OC(C)C)C1c1cccc2nonc12 (stereo not given) [Isradipine]	-11.3
